Common to all, as to experiment: DAPPL (digital affinity profiling via proximity ligation, sequencing); 10 mM Tris-HCl pH 7.5, 50 mM NaCl, 1 mM DTT, 4% glycerol, room temperature, 30 min; GST-TFs on glutathione beads, 16-mer random dsDNA library, 0.1% formaldehyde crosslink after washing; high values mean tight binding
Conditions in all cases: protein: recombinant; tags: N-terminal GST; dsDNA, one strand shown

One assay deals with T1, FLI1 (Homo sapiens, UniProt Q01543 1-452).
T1 sequence: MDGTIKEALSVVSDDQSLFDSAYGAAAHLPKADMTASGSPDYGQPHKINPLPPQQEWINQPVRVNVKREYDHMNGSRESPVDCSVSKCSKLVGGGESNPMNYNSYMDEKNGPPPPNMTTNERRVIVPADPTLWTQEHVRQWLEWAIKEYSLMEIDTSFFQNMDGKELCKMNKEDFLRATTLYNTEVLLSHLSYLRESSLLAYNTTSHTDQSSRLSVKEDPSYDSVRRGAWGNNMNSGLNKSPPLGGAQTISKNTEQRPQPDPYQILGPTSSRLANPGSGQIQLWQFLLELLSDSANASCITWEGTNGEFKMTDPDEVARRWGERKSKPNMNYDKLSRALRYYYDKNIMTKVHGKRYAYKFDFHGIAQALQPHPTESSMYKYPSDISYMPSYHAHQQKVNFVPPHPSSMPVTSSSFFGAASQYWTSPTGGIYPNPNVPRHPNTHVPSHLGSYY
In outline:
(§1)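 Human transcription factors fused to GST were expressed in yeast, captured on glutathione beads, given DNA barcodes and pooled with a GST-only negative control. Pools were incubated with 200 nmole of a 16-mer random double-stranded DNA library in Tris/NaCl/DTT/glycerol buffer at room temperature for 30 min. They were then washed, crosslinked with 0.1% formaldehyde, proximity-ligated (BsaI/T4 ligase, 1 h, 37 °C), PCR-amplified and sequenced on an Illumina NextSeq500. Binding signal is each 6-mer's read frequency for a factor divided by its frequency for the GST control.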

The next assay addresses T2, ELK1 (Homo sapiens, UniProt P19419 1-428).
T2 sequence: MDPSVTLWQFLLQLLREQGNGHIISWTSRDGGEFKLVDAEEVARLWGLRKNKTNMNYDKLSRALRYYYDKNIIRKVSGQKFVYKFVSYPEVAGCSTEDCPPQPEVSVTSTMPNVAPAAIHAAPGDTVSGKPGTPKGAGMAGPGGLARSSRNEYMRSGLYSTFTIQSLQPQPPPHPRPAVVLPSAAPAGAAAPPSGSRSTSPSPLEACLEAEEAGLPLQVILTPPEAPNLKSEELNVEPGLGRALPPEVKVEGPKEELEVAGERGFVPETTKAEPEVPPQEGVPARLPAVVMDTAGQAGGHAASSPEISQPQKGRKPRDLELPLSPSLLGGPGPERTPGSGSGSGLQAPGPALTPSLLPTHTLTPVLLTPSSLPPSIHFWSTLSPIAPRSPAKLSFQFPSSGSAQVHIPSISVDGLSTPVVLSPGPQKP
In outline:
as §1

The target in another assay is T3, GABPA (Homo sapiens, UniProt Q06546 1-454).
T3 sequence: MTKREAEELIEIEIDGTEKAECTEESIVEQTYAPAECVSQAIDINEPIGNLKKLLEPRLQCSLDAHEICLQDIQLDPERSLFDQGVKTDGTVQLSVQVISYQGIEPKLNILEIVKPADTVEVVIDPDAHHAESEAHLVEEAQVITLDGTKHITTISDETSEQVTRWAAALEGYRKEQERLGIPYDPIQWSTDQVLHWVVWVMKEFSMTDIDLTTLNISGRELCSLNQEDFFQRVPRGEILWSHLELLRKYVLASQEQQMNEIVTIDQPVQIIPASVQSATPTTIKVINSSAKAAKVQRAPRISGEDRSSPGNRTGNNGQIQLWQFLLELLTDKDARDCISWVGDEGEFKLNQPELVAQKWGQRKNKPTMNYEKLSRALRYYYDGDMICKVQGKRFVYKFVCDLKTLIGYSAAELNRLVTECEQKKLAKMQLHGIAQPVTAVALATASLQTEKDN
A digest of the protocol: as §1

The target of another assay is T4, ERG (Homo sapiens, UniProt P11308 1-479).
T4 sequence: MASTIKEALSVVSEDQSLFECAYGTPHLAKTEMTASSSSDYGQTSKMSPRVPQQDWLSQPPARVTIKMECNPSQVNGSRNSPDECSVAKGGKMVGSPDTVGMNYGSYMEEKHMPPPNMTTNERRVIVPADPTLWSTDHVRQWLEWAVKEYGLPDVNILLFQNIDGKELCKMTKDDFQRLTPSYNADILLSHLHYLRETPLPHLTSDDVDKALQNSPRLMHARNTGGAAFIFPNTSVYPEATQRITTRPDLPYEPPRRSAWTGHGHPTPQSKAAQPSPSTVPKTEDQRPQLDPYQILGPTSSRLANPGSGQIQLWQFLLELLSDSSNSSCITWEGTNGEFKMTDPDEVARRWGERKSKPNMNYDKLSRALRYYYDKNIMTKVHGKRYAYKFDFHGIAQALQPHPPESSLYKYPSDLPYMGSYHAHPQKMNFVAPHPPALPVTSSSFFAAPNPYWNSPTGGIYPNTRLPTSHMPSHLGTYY
A digest of the protocol:
as §1

The target of another assay is ELF1 (Homo sapiens, UniProt P32519 1-619). In outline: as §1
Chain of ELF1 (P32519 whole entry): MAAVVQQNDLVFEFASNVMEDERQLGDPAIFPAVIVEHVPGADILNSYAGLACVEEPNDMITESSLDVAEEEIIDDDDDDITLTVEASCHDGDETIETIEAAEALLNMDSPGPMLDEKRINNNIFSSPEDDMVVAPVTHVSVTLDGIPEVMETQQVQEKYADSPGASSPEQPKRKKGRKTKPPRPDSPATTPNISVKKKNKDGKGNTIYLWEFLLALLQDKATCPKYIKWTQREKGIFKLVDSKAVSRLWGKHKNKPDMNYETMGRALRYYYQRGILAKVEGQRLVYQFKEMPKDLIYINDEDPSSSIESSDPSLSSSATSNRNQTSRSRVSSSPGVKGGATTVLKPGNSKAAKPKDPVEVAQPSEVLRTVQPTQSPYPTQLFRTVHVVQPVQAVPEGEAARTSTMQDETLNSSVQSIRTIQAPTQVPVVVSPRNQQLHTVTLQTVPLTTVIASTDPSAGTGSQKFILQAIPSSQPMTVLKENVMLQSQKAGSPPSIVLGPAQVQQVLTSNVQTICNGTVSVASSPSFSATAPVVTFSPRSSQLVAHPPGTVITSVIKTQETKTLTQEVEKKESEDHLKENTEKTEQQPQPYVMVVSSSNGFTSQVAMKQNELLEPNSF
In the next assay the target is T5, EHF (Homo sapiens, UniProt Q9NZC4 1-300).
T5 sequence: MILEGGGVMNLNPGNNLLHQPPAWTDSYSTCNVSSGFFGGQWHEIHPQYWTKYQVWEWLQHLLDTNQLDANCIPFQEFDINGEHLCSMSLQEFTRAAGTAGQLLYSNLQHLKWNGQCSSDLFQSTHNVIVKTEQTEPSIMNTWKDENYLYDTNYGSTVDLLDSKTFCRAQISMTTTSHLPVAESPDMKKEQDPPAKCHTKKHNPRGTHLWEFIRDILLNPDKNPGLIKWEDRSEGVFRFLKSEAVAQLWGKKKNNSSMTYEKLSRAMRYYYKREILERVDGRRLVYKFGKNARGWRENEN
In outline: as §1

For assay [1], the target named is SPI1 (Homo sapiens, UniProt P17947 1-270). A digest of the protocol:
as §1

The target in another assay is SPIB (Homo sapiens, UniProt Q01892 1-262). In outline: as §1
Chain of SPIB (Q01892 whole entry): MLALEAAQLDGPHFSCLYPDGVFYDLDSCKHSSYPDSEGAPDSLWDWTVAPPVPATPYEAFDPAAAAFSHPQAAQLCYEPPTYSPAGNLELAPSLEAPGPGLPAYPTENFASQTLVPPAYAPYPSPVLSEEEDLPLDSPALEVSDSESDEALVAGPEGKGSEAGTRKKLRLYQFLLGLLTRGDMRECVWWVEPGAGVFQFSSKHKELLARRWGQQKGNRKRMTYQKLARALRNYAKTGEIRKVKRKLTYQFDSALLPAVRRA
The next assay concerns the target T6, ELK3 (Homo sapiens, UniProt P41970 1-407).
T6 sequence: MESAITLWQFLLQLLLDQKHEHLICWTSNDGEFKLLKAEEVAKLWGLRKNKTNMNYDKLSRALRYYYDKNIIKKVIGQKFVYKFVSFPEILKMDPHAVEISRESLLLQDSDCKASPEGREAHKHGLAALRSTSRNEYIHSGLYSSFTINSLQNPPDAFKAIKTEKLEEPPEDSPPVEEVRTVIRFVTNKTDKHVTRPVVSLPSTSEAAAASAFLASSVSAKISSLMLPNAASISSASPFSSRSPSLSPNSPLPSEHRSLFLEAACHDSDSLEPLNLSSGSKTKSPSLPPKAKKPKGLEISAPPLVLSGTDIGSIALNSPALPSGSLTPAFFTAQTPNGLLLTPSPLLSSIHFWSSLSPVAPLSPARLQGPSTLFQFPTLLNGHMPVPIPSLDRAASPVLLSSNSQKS
A digest of the protocol:
as §1

The target of assay [2] is SPI1 (Homo sapiens, UniProt P17947 1-270). In outline: as §1
This is another data set of the same source.

Consider GGAAGT, for which the binding signal in the assay with FLI1 is 2.88 fold enrichment (6-mer frequency, TF over GST control); with ELK1, 3.29 fold enrichment (6-mer frequency, TF over GST control); with GABPA it was 2.57 fold enrichment (6-mer frequency, TF over GST control); with ERG, 3.6 fold enrichment (6-mer frequency, TF over GST control); in the assay with ELF1 it was 2.87 fold enrichment (6-mer frequency, TF over GST control); in the assay with EHF it was 3.23 fold enrichment (6-mer frequency, TF over GST control). Also, the binding signal is 4.86 fold enrichment (6-mer frequency, TF over GST control) with SPI1 [1]; 3.19 fold enrichment (6-mer frequency, TF over GST control) with SPIB; 3.36 fold enrichment (6-mer frequency, TF over GST control) with ELK3.

CCGGGT: the binding signal is 1.2 fold enrichment (6-mer frequency, TF over GST control) with FLI1; 1.06 fold enrichment (6-mer frequency, TF over GST control) with ELK1; 1.01 fold enrichment (6-mer frequency, TF over GST control) with GABPA; 1.12 fold enrichment (6-mer frequency, TF over GST control) with ERG; 1.13 fold enrichment (6-mer frequency, TF over GST control) with ELF1; 1.17 fold enrichment (6-mer frequency, TF over GST control) with EHF. The binding signal was 1.01 fold enrichment (6-mer frequency, TF over GST control) in the assay with SPI1 [2] and 1.16 fold enrichment (6-mer frequency, TF over GST control) with SPIB.

With ACGGCC, the binding signal was 1.1 fold enrichment (6-mer frequency, TF over GST control) with FLI1; 1.13 fold enrichment (6-mer frequency, TF over GST control) with ELK1; 1.12 fold enrichment (6-mer frequency, TF over GST control) in the assay with GABPA; 1.09 fold enrichment (6-mer frequency, TF over GST control) in the assay with ERG; 1.09 fold enrichment (6-mer frequency, TF over GST control) with ELF1; 1.09 fold enrichment (6-mer frequency, TF over GST control) in the assay with EHF. Moreover, the binding signal was 1.09 fold enrichment (6-mer frequency, TF over GST control) with SPI1 [2] and 1.26 fold enrichment (6-mer frequency, TF over GST control) in the assay with SPIB.

In the case of TGCGCA, the binding signal is 1.17 fold enrichment (6-mer frequency, TF over GST control) with FLI1; 1.07 fold enrichment (6-mer frequency, TF over GST control) with ELK1; 1.07 fold enrichment (6-mer frequency, TF over GST control) with GABPA; 1.07 fold enrichment (6-mer frequency, TF over GST control) with ERG; 1.14 fold enrichment (6-mer frequency, TF over GST control) in the assay with ELF1; 1.16 fold enrichment (6-mer frequency, TF over GST control) in the assay with EHF. Also, the binding signal is 1.08 fold enrichment (6-mer frequency, TF over GST control) with SPI1 [2] and 1.02 fold enrichment (6-mer frequency, TF over GST control) with SPIB.

TGTGCA: the binding signal with FLI1 is 1 fold enrichment (6-mer frequency, TF over GST control); in the assay with ELK1, 1.09 fold enrichment (6-mer frequency, TF over GST control); with GABPA, 1.08 fold enrichment (6-mer frequency, TF over GST control); with ERG, 1.16 fold enrichment (6-mer frequency, TF over GST control); with ELF1, 1.08 fold enrichment (6-mer frequency, TF over GST control); with EHF, 1.14 fold enrichment (6-mer frequency, TF over GST control). Moreover, the binding signal was 1.08 fold enrichment (6-mer frequency, TF over GST control) with SPI1 [2] and 1.18 fold enrichment (6-mer frequency, TF over GST control) with SPIB.

Take TATGCC: the binding signal with FLI1 was 1.11 fold enrichment (6-mer frequency, TF over GST control); in the assay with ELK1, 1.27 fold enrichment (6-mer frequency, TF over GST control); in the assay with GABPA, 1.21 fold enrichment (6-mer frequency, TF over GST control); with ERG, 1.17 fold enrichment (6-mer frequency, TF over GST control); with ELF1, 1.2 fold enrichment (6-mer frequency, TF over GST control); in the assay with EHF it was 1.18 fold enrichment (6-mer frequency, TF over GST control). Moreover, the binding signal with SPI1 [2] is 1.11 fold enrichment (6-mer frequency, TF over GST control); with SPIB, 1.26 fold enrichment (6-mer frequency, TF over GST control).

With AATAGA, the binding signal was 1.06 fold enrichment (6-mer frequency, TF over GST control) in the assay with FLI1; 1.09 fold enrichment (6-mer frequency, TF over GST control) in the assay with ELK1; 1.11 fold enrichment (6-mer frequency, TF over GST control) with GABPA; 1.12 fold enrichment (6-mer frequency, TF over GST control) with ERG; 1.09 fold enrichment (6-mer frequency, TF over GST control) in the assay with ELF1; 1.08 fold enrichment (6-mer frequency, TF over GST control) with EHF. For the same sequence, the binding signal in the assay with SPI1 [2] is 1.08 fold enrichment (6-mer frequency, TF over GST control); in the assay with SPIB, 1.05 fold enrichment (6-mer frequency, TF over GST control).

The record behind these values is article PMC7862700, “An all-to-all approach to the identification of sequence-specific readers for epigenetic DNA modifications on cytosine”.
